Test results reported in PubChem BioAssay AID778 (Sanford-Burnham Center for Chemical Genomics, 2007).
The whole screen tested about 96,000 compounds, of which about 20,000 (21%) were called active.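 The calls were made as follows: active = CYP2C19 inhibition above a set limit at 5 µM in the primary screen (cut at about 50% in these data); inactive = the rest.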 A selection follows.

Target: Cytochrome P450 2C19 (Homo sapiens) (UniProt P33261)
Test: blockers of cytochrome P450 2C19 activity – biochemical, luminescence, ADME assay, primary screen (AID 778);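 also: plate controls were negative control wells for no effect and 2.5 mM tranylcypromine positive control for full effect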
Conditions: CYP2C19 Supersomes, luciferin-H EGE luminescence, 30 min; at 5 µM; active compounds read high

Chain of Cytochrome P450 2C19 (Homo sapiens) (P33261 whole entry, looked up): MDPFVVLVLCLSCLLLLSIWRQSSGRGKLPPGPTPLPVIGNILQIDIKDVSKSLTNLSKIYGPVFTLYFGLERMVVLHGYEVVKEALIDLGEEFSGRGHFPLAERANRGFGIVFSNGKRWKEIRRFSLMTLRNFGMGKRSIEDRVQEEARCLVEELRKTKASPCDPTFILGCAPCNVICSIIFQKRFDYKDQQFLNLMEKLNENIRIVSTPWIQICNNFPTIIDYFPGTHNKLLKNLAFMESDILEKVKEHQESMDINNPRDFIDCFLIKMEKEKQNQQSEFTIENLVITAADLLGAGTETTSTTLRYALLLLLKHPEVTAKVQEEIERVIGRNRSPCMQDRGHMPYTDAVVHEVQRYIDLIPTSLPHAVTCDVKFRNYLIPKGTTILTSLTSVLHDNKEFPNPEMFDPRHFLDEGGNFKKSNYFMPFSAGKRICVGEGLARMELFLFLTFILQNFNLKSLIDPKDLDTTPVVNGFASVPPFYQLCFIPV

inhibition, inactive:
Cc1ccc(-c2ccc(=O)n(CC(=O)NCCCN3CCCCC3)n2)cc1 6.9%
CC1CC2=C(CC1/C=N/NC(N)=S)C(C)(C)CCC2 (configuration not stated) 30.6%
O=S(=O)(CCc1nc2ccccc2o1)c1ccc(Cl)cc1 30.1%
Fc1ccc2nc(N3CCCCC3)sc2c1 39.9%
O=S(=O)(c1ccc(Br)cc1)c1nc(-c2ccccc2)oc1NCc1cccnc1 18.4%
CC/S(CC1CC1(Cl)Cl)=N\S(=O)(=O)c1ccc(C)cc1 (configuration not stated) 9.6%
CN(C)c1ccc(-n2cccc2/C=C2/SC(=Nc3ccc(F)cc3)NC2=O)cc1 2.9%
O=C1/C(=C\Nc2ccccc2)CCN1c1ncccn1 7.1%
C/C(=N\NC(=O)Cc1ccc(Cl)cc1)c1ccccn1 39.5%
CC(C(=O)O)N1C(=O)c2cccc3cccc1c23 (configuration not stated) -13.8%
Cc1ccc(-c2nn(-c3ccccc3)cc2/C=N/NC(=O)c2ccc3c(c2)OCO3)cc1 49.9%
Nc1ccc(Nc2ccccc2)cc1 36.6%
CCc1ccc(-c2cc(C(=O)NCc3ccco3)c3ccccc3n2)s1 11.6%
COC(=O)c1cn(-c2ccccc2)nc1-c1cccnc1 30.5%
COc1ccc(SCc2noc(C(=O)NCC3CCCO3)c2C(=O)O)cc1 (configuration not stated) 11.5%
COC(=O)/C=C/C(=O)NCc1ccco1 -5.7%
CCN1C(=O)/C(=C2/Sc3ccccc3N2CCCS(=O)(=O)O)SC1=S 0%
CCOc1ccc(Cn2nnc(C(=O)NCc3ccccc3)c2N)cc1 -7%
CC(=O)C1C(c2ccc(Cl)cc2)NC(=O)NC1(O)C(F)(F)F (configuration not stated) 39%
C=CCC(NCCCO)c1cccc(OC)c1OC (configuration not stated) -15.9%
O=C(OC1CCCCC1=O)c1cccc(S(=O)(=O)NCc2ccccc2)c1 (configuration not stated) 41.1%
Cc1ccc(C(=O)c2c(NC(=O)c3ccccc3)sc(C)c2C)cc1 23.7%
COc1ccc(S(=O)(=O)NCc2ccc(C(=O)N(C)Cc3ccco3)cc2)cc1 29.2%
CN(C)CCCn1c(N)c(C#N)c2nc(C#N)c(C#N)nc21 -1.9%
Cc1ccc(S(=O)(=O)N(C)CC(=O)NC2CCCC2)cc1 11.9%
COc1cc2c(cc1NC(=O)CN1CCN(S(=O)(=O)c3ccc(F)cc3)CC1)oc1ccccc12 11.9%
Cc1ccc(-n2ncc3c(=O)[nH]cnc32)c(C)c1 -3.8%
Cn1nc(-c2ccc(Cl)cc2)c2cc(C(=O)NCc3ccco3)sc21 24.9%
COc1cccc(NC(=O)c2ccccc2SC)c1 6.7%
O=C(/C=C/c1ccccc1)c1ccoc1 35%
COc1ccc(C(=O)Cc2cnn(-c3ccccc3)c2)c(O)c1 24.9%
CC(C)(C)c1ccc(C(=O)CSc2ncn[nH]2)cc1 23%
O=C(CNC(=O)c1ccccc1)NCC(=O)OCc1ccc(Cl)cc1 7.3%
CCOC(=O)N1CCN(S(=O)(=O)c2cc3c(cc2C)NC(=O)CO3)CC1 12.1%
O=C(CCn1c(=S)[nH]c2ccccc2c1=O)NCCCN1CCCC1=O 5.4%
CN1CCN(CC(=O)Nc2sc3c(c2C#N)CCC(C(C)(C)C)C3)CC1 (configuration not stated) 26.1%
COc1nc(-c2ccc(Cl)cc2)ccc1-c1noc(-c2cccs2)n1 7%
Cc1nn(CC(=O)Nc2ccc3c(c2)nc(CN2CCCCC2)n3C)c(=O)c2ccccc12 10.5%
O=CN1CCN(C2CC(=O)N(c3ccc4c(c3)OCO4)C2=O)CC1 (configuration not stated) -12%
COc1ccccc1N(C)S(=O)(=O)c1ccc(C(=O)N2CCC(C(N)=O)CC2)cc1 8.7%
COc1ccc(C(C)=O)cc1COC(=O)Cn1cnc2ccccc2c1=O 28.2%
COCCN(C(=O)c1ccco1)c1nnc(-c2ccc(OC)cc2)s1 24%
O=C(NC1CCC(O)CC1)c1ccc(S(=O)(=O)NCc2ccco2)cc1 (configuration not stated) -9%
CCC(CC)C(=O)Nc1cccc(C(=O)N2CCCC2)c1 15.4%
COc1ncnc2c1N=C1CC(C)(C)CC(N)=C1S2 4.5%
CCCC(NC(=O)c1ccccc1)c1nc2ccccc2n1Cc1ccc(C(=O)OC)o1 (configuration not stated) 2.7%
COc1ccc2c(c1OC)C(=O)c1ccccc1C2=O 17%
CCN(Cc1cc2cc(C)ccc2[nH]c1=O)S(=O)(=O)c1ccccc1 31.8%
O=C(NCC1CCC(C(=O)O)CC1)OCc1ccccc1 (configuration not stated) 2.9%
Cc1occc1C(=O)Nc1nnc(C2CCCCC2)s1 -3.5%
O=C(Oc1ccc2c(c1)CCC2)N1CCOCC1 11.1%

inhibition, active:
O=C1Nc2ccccc2C12Nc1ccccc1S2 (configuration not stated) 80.5%
O=C1OC(NC(=O)c2ccccc2)C(N2CCOCC2)=C1Cl (configuration not stated) 52.8%
CCNC(=O)CN(c1ccc(C)cc1)S(=O)(=O)c1ccc(SC)cc1 75.6%
CN(C)/C(CN1CCCCC1)=C1\N=C(c2ccccc2)OC1=O 63.8%
O=c1c2ccccc2nnn1CSc1nc2sc3c(c2c(=O)n1CC1CCCO1)CCC3 (configuration not stated) 56.4%
O=C(c1ccc(-n2cnnn2)cc1)N1CCN(C(c2ccccc2)c2ccccc2)CC1 71.6%
O=C(CSc1nnnn1C1CCCC1)Nc1ccc2c(c1)OCCO2 68.5%
c1csc(-c2nc(-c3ccncc3)no2)c1 72.2%
O=C(CCS(=O)(=O)c1cccc2nonc12)NCCc1ccccc1Cl 75%
COc1ccc(OC)c(NC(=O)CCN2CCC(C)CC2)c1 89.8%
COc1ccc(C(c2nnnn2C2CCCCC2)N2CCN(c3ccccc3F)CC2)cc1 (configuration not stated) 80.6%
